Measurements published in PubChem BioAssay AID1159580 (chemical genetic matrix, 2015).
About 2,000 (36%) of roughly 5,500 compounds were called active. Not shown: some 18% with an inconclusive outcome. No stated cut-off is given here; in the data, active means normalized growth mostly below about 0.91 (no sharp cut-off); inconclusive means no clear call, values can overlap the other calls; inactive means mostly above about 0.92. Some of the results follow.

Assay: chemical genetic growth profiling, strain panel (AID 1159580);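 further: tested at 20 µM; growth read once vehicle control cultures reached saturation at 30 °C; 1 = growth at the plate median or of vehicle wells; lower values mean less growth of the strain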
Conditions: growth OD

Measured: normalized growth

CON
inactive: S. cerevisiae deletion strains, locus YJR075W, strain HOC1, hits give low values 1.02 | S. cerevisiae deletion strains, locus YKL009W, strain mrt4, hits give low values 0.978 | S. cerevisiae deletion strains, locus YKL068W, hits give low values 0.992 | S. cerevisiae deletion strains, locus YKL085W, strain MDH1 (second series), hits give low values 1.04 | S. cerevisiae deletion strains, locus YKL085W, strain MDH1, hits give low values 1.04 | S. cerevisiae deletion strains, locus YKL160W, strain elf1, hits give low values 1.06 | S. cerevisiae deletion strains, locus YKL190W, strain CNB1, hits give low values 1 | S. cerevisiae deletion strains, locus YKR001C, strain vps1, hits give low values 0.989 | S. cerevisiae deletion strains, locus YKR026C, strain gcn3, hits give low values 0.993 | S. cerevisiae deletion strains, locus YKR091W, strain srl3, hits give low values 0.998 | S. cerevisiae deletion strains, locus YLL001W, strain dnm1, hits give low values 1 | S. cerevisiae deletion strains, locus YLL026W, hits give low values 1.01 | S. cerevisiae deletion strains, locus YLL041C, strain sdh2, hits give low values 0.988 | S. cerevisiae deletion strains, locus YLR027C, strain aat2, hits give low values 1.01 | S. cerevisiae deletion strains, locus YLR039C, strain RIC1, hits give low values 1.01 | S. cerevisiae deletion strains, locus YLR058C, strain SHM2, hits give low values 1.01 | S. cerevisiae deletion strains, locus YLR102C, strain apc9, hits give low values 0.989 | S. cerevisiae deletion strains, locus YLR113W, strain HOG1, hits give low values 0.988 | S. cerevisiae deletion strains, locus YLR221C, strain rsa3, hits give low values 0.984 | S. cerevisiae deletion strains, locus YLR258W, strain gsy2, hits give low values 1.01 | S. cerevisiae deletion strains, locus YLR262C, strain YPT6 (second series), hits give low values 0.999 | S. cerevisiae deletion strains, locus YLR262C, strain YPT6, hits give low values 1.01 | S. cerevisiae deletion strains, locus YLR268W, strain sec22, hits give low values 0.995 | S. cerevisiae deletion strains, locus YLR320W, strain mms22, hits give low values 1.02 | S. cerevisiae deletion strains, locus YLR330W, strain CHS5, hits give low values 1.01 | S. cerevisiae deletion strains, locus YLR342W, strain FKS1 (second series), hits give low values 0.999 | S. cerevisiae deletion strains, locus YLR342W, strain FKS1, hits give low values 1.01 | S. cerevisiae deletion strains, locus YLR357W, strain rsc2, hits give low values 0.97 | S. cerevisiae deletion strains, locus YLR370C, strain arc18, hits give low values 1.04 | S. cerevisiae deletion strains, locus YLR371W, strain rom2, hits give low values 0.99 | S. cerevisiae deletion strains, locus YLR384C, strain iki3, hits give low values 1.01 | S. cerevisiae deletion strains, locus YLR418C, strain cdc73, hits give low values 1.03 | S. cerevisiae deletion strains, locus YML016C, strain PPZ1, hits give low values 1 | S. cerevisiae deletion strains, locus YML032C, strain rad52, hits give low values 1.01 | S. cerevisiae deletion strains, locus YML120C, strain ndi1, hits give low values 1 | S. cerevisiae deletion strains, locus YML124C, strain tub3, hits give low values 0.987 | S. cerevisiae deletion strains, locus YMR058W, strain fet3, hits give low values 0.998 | S. cerevisiae deletion strains, locus YMR078C, strain ctf18, hits give low values 0.99 | S. cerevisiae deletion strains, locus YMR125W, strain sto1, hits give low values 0.987 | S. cerevisiae deletion strains, locus YMR129W, hits give low values 1.02 | S. cerevisiae deletion strains, locus YMR205C, strain PFK2, hits give low values 1 | S. cerevisiae deletion strains, locus YMR223W, strain ubp8, hits give low values 0.993 | S. cerevisiae deletion strains, locus YMR231W, strain pep5, hits give low values 0.996 | S. cerevisiae deletion strains, locus YMR263W, strain SAP30, hits give low values 1 | S. cerevisiae deletion strains, locus YMR307W, strain GAS1, hits give low values 1.09 | S. cerevisiae deletion strains, locus YNL067W, strain RPL9B, hits give low values 1.03 | S. cerevisiae deletion strains, locus YNL071W, strain lat1, hits give low values 0.985 | S. cerevisiae deletion strains, locus YNL153C, strain GIM3, hits give low values 1.04 | S. cerevisiae deletion strains, locus YNL183C, strain NPR1, hits give low values 0.927 | S. cerevisiae deletion strains, locus YNL209W, strain ssb2, hits give low values 1.01 | S. cerevisiae deletion strains, locus YNL233W, strain BNI4, hits give low values 1.04 | S. cerevisiae deletion strains, locus YNL248C, strain rpa49, hits give low values 1.02 | S. cerevisiae deletion strains, locus YNL250W, strain rad50, hits give low values 0.99 | S. cerevisiae deletion strains, locus YNL271C, strain bni1, hits give low values 0.986 | S. cerevisiae deletion strains, locus YNL298W, strain CLA4, hits give low values 0.981 | S. cerevisiae deletion strains, locus YNL307C, strain MCK1, hits give low values 0.993 | S. cerevisiae deletion strains, locus YNL322C, strain KRE1 (second series), hits give low values 1.01 | S. cerevisiae deletion strains, locus YNR049C, strain mso1, hits give low values 1 | S. cerevisiae deletion strains, locus YNR052C, strain pop2, hits give low values 0.978 | S. cerevisiae deletion strains, locus YOL006C, strain TOP1, hits give low values 1.08 | S. cerevisiae deletion strains, locus YOL012C, strain htz1 1.2 | S. cerevisiae deletion strains, locus YOL147C, strain pex11, hits give low values 0.998 | S. cerevisiae deletion strains, locus YOR001W, strain rrp6, hits give low values 0.968 | S. cerevisiae deletion strains, locus YOR061W, strain CKA2, hits give low values 1 | S. cerevisiae deletion strains, locus YOR069W, strain VPS5, hits give low values 0.993 | S. cerevisiae deletion strains, locus YOR070C, strain gyp1, hits give low values 1.02 | S. cerevisiae deletion strains, locus YOR080W, strain dia2, hits give low values 0.996 | S. cerevisiae deletion strains, locus YOR083W, strain WHI5, hits give low values 1.03 | S. cerevisiae deletion strains, locus YOR106W, strain vam3, hits give low values 1.02 | S. cerevisiae deletion strains, locus YOR136W, strain idh2, hits give low values 0.98 | S. cerevisiae deletion strains, locus YOR144C, strain elg1, hits give low values 0.995 | S. cerevisiae deletion strains, locus YOR184W, strain ser1, hits give low values 0.958 | S. cerevisiae deletion strains, locus YOR231W, strain MKK1, hits give low values 1.04 | S. cerevisiae deletion strains, locus YOR265W, strain rbl2, hits give low values 1.01 | S. cerevisiae deletion strains, locus YOR270C, strain vph1, hits give low values 1.04 | S. cerevisiae deletion strains, locus YOR290C, strain snf2, hits give low values 1.07 | S. cerevisiae deletion strains, locus YOR316C, strain cot1, hits give low values 0.983 | S. cerevisiae deletion strains, locus YPL051W, strain arl3, hits give low values 1.04 | S. cerevisiae deletion strains, locus YPL055C, strain LGE1, hits give low values 1.09 | S. cerevisiae deletion strains, locus YPL078C, strain atp4, hits give low values 1.04 | S. cerevisiae deletion strains, locus YPL106C, strain sse1, hits give low values 1.01 | S. cerevisiae deletion strains, locus YPL240C, strain hsp82, hits give low values 1 | S. cerevisiae deletion strains, locus YPL256C, strain CLN2, hits give low values 0.993 | S. cerevisiae deletion strains, locus YPR119W, strain clb2, hits give low values 0.99 | S. cerevisiae deletion strains, locus YPR141C, strain kar3, hits give low values 0.989 | S. cerevisiae deletion strains, locus YPR163C, strain tif3, hits give low values 0.991 | S. cerevisiae deletion strains, locus YPR167C, strain met16, hits give low values 0.984 | S. cerevisiae deletion strains, strain wtn01, hits give low values 0.978 | S. cerevisiae strains, strain wild type, hits give low values 0.997
